# Experimental data reported in publication PMC4336329 (PLoS ONE, 2015).
# The campaign covered roughly 310,000 compounds. About 2,200 (0.71%) showed an effect of 50% or more. Effects have a minus sign here. For the sample, strong results were picked, then their nearest neighbours and some compounds at random.
# Target: human ether-à-go-go-related gene (hERG) potassium channel (human, UniProt Q12809)
# Assay: primary screen, population patch clamp on CHO cells stably expressing hERG; higher = less effect of the substance
# Description: Briefly, Chinese hamster ovary (CHO) cells stably expressing the hERG channel were dislodged from tissue culture flasks and dispensed into PPC plates. […] During the recording, background leak currents were estimated by a 100 ms step to -80 mV from an initial holding potential of -70 mV and subtracted from the subsequent current measurement. The campaign was conducted in two phases using slight differences in recording protocol. In the first phase, the initial voltage pulse used a 100 ms step to -30 mV from a holding potential of -70 mV, a 2 s conditioning step to +25 mV, and a 2 s test step to -30 mV. During the second phase of the screen, the potential during the conditioning step was raised to +45 mV. In both phases of the campaign, a secondary voltage pulse was applied using the same parameters as the second phase initial pulse. The initial and secondary pulses were applied in the absence of compound, and upon application of 1 μM and 10 μM test concentrations. Small molecule effects on hERG current density were quantified by […].
# human ether-à-go-go-related gene (hERG) potassium channel, sequence (Q12809 whole entry, looked up): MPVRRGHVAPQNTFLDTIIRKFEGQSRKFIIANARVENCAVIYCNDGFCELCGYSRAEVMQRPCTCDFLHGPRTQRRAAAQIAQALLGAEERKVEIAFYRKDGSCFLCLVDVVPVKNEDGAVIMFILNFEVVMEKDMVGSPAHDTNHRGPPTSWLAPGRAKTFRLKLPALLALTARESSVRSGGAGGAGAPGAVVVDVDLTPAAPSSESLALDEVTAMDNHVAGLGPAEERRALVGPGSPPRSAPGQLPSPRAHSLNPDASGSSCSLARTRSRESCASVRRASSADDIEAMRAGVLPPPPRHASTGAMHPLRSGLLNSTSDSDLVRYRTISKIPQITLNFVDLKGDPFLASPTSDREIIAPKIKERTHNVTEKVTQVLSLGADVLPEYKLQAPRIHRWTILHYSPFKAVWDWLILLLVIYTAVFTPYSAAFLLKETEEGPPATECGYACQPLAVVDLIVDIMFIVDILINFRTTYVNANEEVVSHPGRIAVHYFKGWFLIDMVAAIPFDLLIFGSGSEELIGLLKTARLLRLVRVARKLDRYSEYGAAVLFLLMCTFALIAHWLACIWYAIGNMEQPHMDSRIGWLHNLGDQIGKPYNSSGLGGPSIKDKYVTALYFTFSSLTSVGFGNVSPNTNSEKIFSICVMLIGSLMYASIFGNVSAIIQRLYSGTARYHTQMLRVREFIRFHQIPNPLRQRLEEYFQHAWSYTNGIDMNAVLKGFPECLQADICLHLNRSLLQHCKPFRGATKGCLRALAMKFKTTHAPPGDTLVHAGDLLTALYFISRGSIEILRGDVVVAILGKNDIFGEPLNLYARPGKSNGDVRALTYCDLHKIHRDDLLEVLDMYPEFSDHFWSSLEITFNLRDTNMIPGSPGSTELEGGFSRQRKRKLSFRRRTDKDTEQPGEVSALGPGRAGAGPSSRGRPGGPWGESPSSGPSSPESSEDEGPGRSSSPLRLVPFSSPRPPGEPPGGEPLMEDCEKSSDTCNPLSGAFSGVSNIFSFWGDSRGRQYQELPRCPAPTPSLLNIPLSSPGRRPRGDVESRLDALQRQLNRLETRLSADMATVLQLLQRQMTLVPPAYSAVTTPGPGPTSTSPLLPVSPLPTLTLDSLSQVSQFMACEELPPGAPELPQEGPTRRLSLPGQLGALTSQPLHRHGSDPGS
row,SMILES,"hERG current change (%, negative = inhibition) at 1uM [%]"
1,C=CCNC(=O)C1CCN(c2ccc(S(=O)(=O)N3CCOCC3)cc2[N+](=O)[O-])CC1,-2.79
2,Nc1c(-c2ccc(Cl)cc2)cnc2c(-c3ccccc3)cnn12,18.5
3,CC(=O)Nc1ccc(-n2c(C)ccc2C)cc1,12.9
4,Cc1cccn2c(=O)c3cc(C(=O)NCc4ccc(F)cc4)c(=N)n(CC4CCCO4)c3nc12 (stereo not drawn),-81.8
5,OCCCn1c(C2CCCN2c2nc(-c3ccc(F)cc3)cs2)nc2cc(C(F)(F)F)ccc21 (stereo not drawn),2.52
6,COc1ccc(C(=O)C2CCCN(Cc3cccn3-c3ccc(Cl)cn3)C2)c(OC)c1 (stereo not drawn),-45.8
7,Cc1cc(N2CCC(C)CC2)nc2ccc(N3C(=O)CCC3=O)cc12,9.64
8,Cc1ccc(-c2nc(CS(=O)(=O)CC(=O)NCCN3CCCC3)c(C)o2)cc1,7.76
9,COc1ccc2nc(C)cc(NCCN3CCOCC3)c2c1,12.3
10,O=C(CCN1CCN(c2ccccc2)CC1)N/N=C/c1ccccc1O,9.66
11,O=c1c2ccccc2c(/C=N/c2nnc(Cc3ccccc3)s2)c(O)n1-c1ccc(Cl)cn1,11.3
12,CCOC(=O)c1nc2cc3n(c(CC(C)C)c-2c1C)CC(C)=C3C.Cl,-54.2
13,COc1cc(SC)ccc1C(=O)N1CCc2ccccc21,13.9
14,COc1ccc(OCC(=O)Nc2c(C(=O)N3CCC(N4CCCCC4)CC3)oc3ccccc23)cc1,-82.8
15,O=C(/C=C/c1ccc(Cl)cc1)N1CCN(c2ccc(Cl)cc2[N+](=O)[O-])CC1,-81.4
16,O=C(c1ccco1)N1CCN(C(=S)NCc2ccc(F)cc2)CC1,-3.27
17,CCc1cc(C(=O)COc2ccc(F)cc2)c(O)cc1O,5.76
18,Nc1ccc(OCc2ccccc2)cc1,10.7
19,C=CCn1c(O)c(C(CC)=NCc2ccco2)c(=O)[nH]c1=O,2.16

row,SMILES,"hERG current change (%, negative = inhibition) at 1uM [%]"
1,C#CCNC(=O)C1=C[C@H](c2ccc3c(c2)OCO3)C[C@H](OCCCCO)O1,15
2,CCOC(=O)C1(Cc2ccc(Cl)cc2)CCN(Cc2cnc(N)nc2)CC1,-60.6
3,COc1ccc(C(=O)C2CCCN(C(=O)CCc3ccccn3)C2)c(C)c1 (stereo not drawn),9.98
4,COc1ccc(CNC(=O)CCCn2nc(C)c3c(C)n(-c4ccc(C)cc4)nc3c2=O)cc1,6.87
5,CCCN(CCC)CCCNC(=S)Nc1ccc2nc(N3CCCC3)cc(C)c2c1,-14.5
6,CCC(=O)Nc1ccc(N2CCN(C(=O)c3cccs3)CC2)cc1,3.02
7,CSc1nc(NCc2ccccc2)c2c3c(sc2n1)CN(C)CC3,-64.2
8,Cn1c(=O)c2c(nc(SCCN3CCCCC3)n2Cc2ccc(Cl)cc2)n(C)c1=O,-48.9
9,O=C(Nc1ccc(SC(F)F)cc1)C12CCC(CC1)C2,5.66
10,O=C(COc1ccc(S(=O)(=O)N2CCOCC2)cc1)N1CCCCCC1,25.1
11,COCCN1Cc2cc3cc(C)ccc3nc2SC1=Nc1ccc(OC)cc1,9.8
12,O=C(COC(=O)c1ccc2ncsc2c1)Nc1cc([N+](=O)[O-])ccc1Cl,7.27
13,COc1ccccc1CCNC(=O)c1ccc(OC)c(OC2CCN(C(C)C)CC2)c1,-4.22
14,COc1ccc(N(CC(=O)NCc2ccc(C)cc2)S(=O)(=O)c2c(C)[nH]c(=O)[nH]c2=O)cc1,16
15,S=C(Nc1ccc(Cl)cc1)N(CCCN1CCOCC1)Cc1ccco1,-8.98
16,Cc1cccc(CSc2ccc3nnc(-c4ccccn4)n3n2)c1,-58.9
17,CCCC(=NCCc1c(C)[nH]c2ccccc12)C1=C(O)CC(c2ccccc2)CC1=O (stereo not drawn),-11.1
18,Cc1cccc(NS(=O)(=O)c2cccs2)n1,17.6
19,O=S(=O)(c1ccc(Cl)cc1)N1CCC(O)(CN2CCN(Cc3ccccc3)CC2)CC1,-75.6

row,SMILES,"hERG current change (%, negative = inhibition) at 1uM [%]"
1,Cc1ccc(S(=O)(=O)NCc2ccc(C(=O)NCCCN3CCC(Cc4ccccc4)CC3)cc2)cc1,-52.4
2,CCN(CC)CCCNC(=O)C(C)n1c2ccccc2c2nc(=O)cc(C)n21 (stereo not drawn),12.7
3,CNC(=S)Nc1cc(C(=O)N2CCCC2)ccc1N1CCCC1,2.01
4,CCOc1ccc(N(CC(=O)NCc2ccccc2)S(=O)(=O)c2ccc(C)cc2)cc1,6.54
5,COc1cccc(CCN2CCC(CNS(=O)(=O)c3cc(-c4cc(C)no4)ccc3C)CC2)c1,-20.1
6,O=C(N/N=C1\CCCc2ccccc21)c1cccc(Br)c1,9.96
7,Cc1cccn2c(=O)c3cc(S(=O)(=O)c4ccc(Br)cc4)c(=N)n(C4CCCC4)c3nc12,14.5
8,Cc1ccc(-n2ncc3c2CCCC3NC(=O)c2cnccn2)cc1C (stereo not drawn),10.3
9,O=C(c1ccco1)N1CCN(c2nc3ccsc3c(=O)s2)CC1,-74.5
10,CC(C)C(=O)Nc1ccc(C(=O)NNC(=O)NC2CCCCC2)cc1,21.9
11,CNC(=O)CSc1nc(-c2ccccc2)c(-c2ccccc2)[nH]1,3.72
12,Cc1onc(-c2ccccc2)c1-c1ccnn1C(=O)NC(C)C,6.54
13,COc1cccc(C(=O)Nc2cccc(-c3nnc(-c4ccco4)o3)c2)c1,-1.01
14,Cc1cc(C)c2c(N)c(C(=O)NNC(=O)c3ccccc3)sc2n1,12.8
15,CCCCn1c(CCNC(=O)c2ccco2)nc2ccccc21,7.54
16,COCCN1CC(=O)N2C(c3cccc(C)c3)c3[nH]c4ccccc4c3C[C@H]2C1=O (stereo partly drawn),1.07
17,O=C(Nc1c(-c2ccc(F)cc2)nc2ccccn12)c1ccc(F)cc1,-4.64
18,Cc1ccc2c(c1)NC(=O)C(CC(=O)NCCCN1CCc3ccccc3C1)O2 (stereo not drawn),-58.5
19,O=C(c1ccc2c(=O)n(CC3CCCO3)c(=S)[nH]c2c1)N1CCN(c2ccccc2)CC1 (stereo not drawn),3.81
